A short description of assay [1]: antimalarial activity against Dd2 strain (AID 2302;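 active = growth inhibition above 50% at the single 2 µM test dose, taken to imply half-maximal potency below 2 µM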;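 also: 0% = DMSO untreated growth and 100% = chloroquine plus artemisinin killed control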). The following applies: P. falciparum Dd2 in RBCs, LDH growth readout, 72 h; at 2 µM; hits give high values.
Assay [2] can be described thus: human hepatoma cell viability loss – ATP luminescence, cytotoxicity control for P. falciparum antimalarial project, primary screen (AID 2303;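 active = inhibition above 50%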;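 also: 0% = DMSO wells and 100% = digitonin-killed cells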). The conditions noted are these: HepG2 viability, 24-48 h, at 10 µM, hits give high values.
In assay [3] the target is L-lactate dehydrogenase (Plasmodium falciparum (isolate CDC / Honduras)) (UniProt Q27743). Kind of assay: PfLDH activity inhibition – cell lysate, 3D7 strain, counter-screen for P. falciparum growth inhibition project (AID 2304).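 Also: 0% = vehicle and 100% = reference inhibitor.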 The following applies: P. falciparum 3D7 crude extract, LDH APAD/NBT absorbance; at 2 µM; hits give high values. For orientation: The purpose of a counterscreen is to sort out artefacts and off-target activity.
L-lactate dehydrogenase (Plasmodium falciparum (isolate CDC / Honduras)), sequence (Q27743 whole entry, looked up): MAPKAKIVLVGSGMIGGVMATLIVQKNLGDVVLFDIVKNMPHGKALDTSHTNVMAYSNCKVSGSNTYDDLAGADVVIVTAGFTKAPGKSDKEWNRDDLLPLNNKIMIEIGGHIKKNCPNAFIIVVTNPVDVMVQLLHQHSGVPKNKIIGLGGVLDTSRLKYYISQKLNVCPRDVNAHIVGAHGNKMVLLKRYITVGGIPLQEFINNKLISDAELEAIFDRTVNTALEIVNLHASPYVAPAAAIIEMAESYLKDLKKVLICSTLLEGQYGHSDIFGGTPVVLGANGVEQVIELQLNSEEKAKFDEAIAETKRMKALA

The nature of assay [4]: inhibition of 3D7 malaria parasite growth – strain 3D7 (AID 2306).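 Also: 0% = DMSO wells and 100% = chloroquine plus artemisinin control wells.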 The conditions noted are these: P. falciparum 3D7 erythrocytic growth, LDH absorbance, 72 h; at 2 µM; hits give high values.
Assay [5] addresses Calcium-dependent protein kinase 1 (Plasmodium falciparum (isolate 3D7)) (UniProt P62344). Kind of assay: PfCDPK1 kinase inhibitors, biochemical, TCAMS library (AID 1159585; cut-off not given, nearly all actives have IC50 up to about 0.98 µM;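 also: inhibitors leave more ATP so luminescence rises with inhibition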). The following applies: recombinant PfCDPK1, Kinase-Glo ATP depletion luminescence.
In assay [6] the target is Plasmodium falciparum protein kinase 6 (PK6, PF3D7_1337100) (UniProt Q8IDW1). Briefly: PfPK6 kinase inhibitors, biochemical, TCAMS library (AID 1159586). The following applies: recombinant PfPK6, Kinase-Glo ATP depletion luminescence. For orientation: Kinase-Glo measures the ATP left after a reaction by luminescence.
Plasmodium falciparum protein kinase 6 (PK6, PF3D7_1337100), sequence (Q8IDW1 1-305): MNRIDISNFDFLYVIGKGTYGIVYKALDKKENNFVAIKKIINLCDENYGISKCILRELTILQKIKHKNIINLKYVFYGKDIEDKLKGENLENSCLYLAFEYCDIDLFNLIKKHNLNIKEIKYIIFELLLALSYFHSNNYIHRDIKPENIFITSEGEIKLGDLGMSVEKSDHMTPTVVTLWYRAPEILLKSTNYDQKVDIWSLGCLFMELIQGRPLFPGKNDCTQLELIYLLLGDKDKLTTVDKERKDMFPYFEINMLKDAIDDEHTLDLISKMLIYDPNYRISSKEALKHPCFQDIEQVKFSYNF
The target of assay [7] is Protein kinase 7 (PK7), Plasmodium falciparum 3D7 (PF3D7_0213400) (UniProt Q7YTF7). Briefly: inhibition of Plasmodium PK7 catalytic activity – biochemical, TCAMS antimalarial set, Kinase-Glo luminescence (AID 1159587). The conditions noted are these: recombinant PfPK7, Kinase-Glo ATP depletion luminescence.
Protein kinase 7 (PK7), Plasmodium falciparum 3D7 (PF3D7_0213400), sequence (Q7YTF7 1-343): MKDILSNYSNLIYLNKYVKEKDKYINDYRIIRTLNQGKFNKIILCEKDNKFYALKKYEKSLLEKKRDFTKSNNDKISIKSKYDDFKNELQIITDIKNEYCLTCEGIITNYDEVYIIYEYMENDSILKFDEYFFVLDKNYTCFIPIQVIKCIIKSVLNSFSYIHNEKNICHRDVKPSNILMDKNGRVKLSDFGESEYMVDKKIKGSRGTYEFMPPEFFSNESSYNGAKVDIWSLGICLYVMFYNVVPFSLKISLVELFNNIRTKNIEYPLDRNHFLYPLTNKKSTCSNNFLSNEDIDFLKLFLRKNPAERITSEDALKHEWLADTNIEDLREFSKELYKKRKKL
The target in assay [8] is Calcium-dependent protein kinase 4 (Plasmodium falciparum (isolate 3D7)) (UniProt Q8IBS5). Briefly: PfCDPK4 kinase inhibitors, biochemical, TCAMS library (AID 1159588; cut-off not given, nearly all actives have IC50 up to about 0.91 µM). The conditions noted are these: recombinant PfCDPK4, Kinase-Glo ATP depletion luminescence.
Calcium-dependent protein kinase 4 (Plasmodium falciparum (isolate 3D7)), sequence (Q8IBS5 whole entry, looked up): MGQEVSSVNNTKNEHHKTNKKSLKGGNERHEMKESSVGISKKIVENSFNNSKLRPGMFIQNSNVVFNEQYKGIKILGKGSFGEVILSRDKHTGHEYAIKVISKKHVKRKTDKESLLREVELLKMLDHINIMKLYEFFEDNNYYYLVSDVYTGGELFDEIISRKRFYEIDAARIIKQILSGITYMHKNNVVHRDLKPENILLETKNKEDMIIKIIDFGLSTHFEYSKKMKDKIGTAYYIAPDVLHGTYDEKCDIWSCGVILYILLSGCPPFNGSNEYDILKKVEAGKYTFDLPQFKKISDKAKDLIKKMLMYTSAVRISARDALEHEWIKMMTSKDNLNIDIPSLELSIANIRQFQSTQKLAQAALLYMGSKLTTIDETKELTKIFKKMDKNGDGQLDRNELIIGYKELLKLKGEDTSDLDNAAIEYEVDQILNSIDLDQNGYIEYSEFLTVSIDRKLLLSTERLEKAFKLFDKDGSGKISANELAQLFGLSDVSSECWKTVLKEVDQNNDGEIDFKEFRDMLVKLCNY

A number with no mark means an inactive call. For some of these results: Measured potencies and affinities stand elsewhere. Activity calls are given as the source filed them. Unless noted, no rule for the calls is given here.

Calcium-dependent protein kinase 1 (Plasmodium falciparum (isolate 3D7)), sequence (P62344 whole entry, looked up): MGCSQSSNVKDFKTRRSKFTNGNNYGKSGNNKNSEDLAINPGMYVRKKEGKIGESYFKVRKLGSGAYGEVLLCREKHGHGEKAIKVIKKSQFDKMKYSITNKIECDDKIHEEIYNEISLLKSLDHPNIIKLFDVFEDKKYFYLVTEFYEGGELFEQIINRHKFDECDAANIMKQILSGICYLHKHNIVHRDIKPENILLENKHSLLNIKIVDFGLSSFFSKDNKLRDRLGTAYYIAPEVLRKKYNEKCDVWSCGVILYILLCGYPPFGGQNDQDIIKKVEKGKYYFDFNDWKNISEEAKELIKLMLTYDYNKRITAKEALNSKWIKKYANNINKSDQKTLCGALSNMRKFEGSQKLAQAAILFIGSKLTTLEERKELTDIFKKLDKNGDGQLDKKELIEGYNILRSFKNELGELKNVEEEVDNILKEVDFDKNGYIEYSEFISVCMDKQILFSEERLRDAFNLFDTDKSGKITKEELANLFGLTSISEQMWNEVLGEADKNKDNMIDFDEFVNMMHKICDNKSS

In general, inhibition refers to the drop in the measured response relative to a control, in per cent. Consider `CN1CCC(NC(=O)c2cc(Oc3ccc4c(c3)CCN4C(=O)Nc3cccc(C(F)(F)F)c3)ccn2)CC1`, for which the growth inhibition in assay [1] is 17%; in assay [4] it was 92% (active). Further, the inhibition was 16% in assay [2] and -3% in assay [3]. For the same molecule, the result in assay [5], in assay [6], in assay [7] and in assay [8] was inactive.

As for `O=C(Nc1ccc(F)cc1)N1CCCN(c2ccnc3cc(Cl)ccc23)CC1`, the figures for the growth inhibition in assay [1] and in assay [4] were 16% and 97% (active), respectively. Also, the inhibition in assay [2] was 7%; in assay [3], -1%. The result in assay [5], in assay [6], in assay [7] and in assay [8] was inactive.

`Cc1cc(NC2CCN(CC3CCCCC3)C2)nc(Nc2ccc(Br)cc2)n1` (stereo not given): the growth inhibition in assay [1] was 83% (active); in assay [4], 101% (active). Moreover, the inhibition in assay [2] is 22%; in assay [3], -1%. Besides, the result in assay [5], in assay [6], in assay [7] and in assay [8] was inactive.

Take `COc1cc2nc(-c3ccccc3)nc(N3CCN(C(=O)c4ccco4)CC3)c2cc1OC`: the growth inhibition was 87% (active) in assay [1] and 89% (active) in assay [4]. In addition, the results for the inhibition in assay [2] and in assay [3] were -7% and 7%, respectively. Also, the outcome in assay [5], in assay [6], in assay [7] and in assay [8] was inactive.

Regarding `COc1ccc(NC(=O)Nc2cccc(-c3cccc(-c4nc5ccccc5[nH]4)c3)c2)cc1`, the growth inhibition in assay [1] was 41%; in assay [4] it was 101% (active). For the same molecule, the inhibition in assay [2] was 41%; in assay [3] it was 3%. In addition, the outcome in assay [5], in assay [6], in assay [7] and in assay [8] was inactive.

With `CCCCCc1cnc2nc(N)nc(N)c2c1C`, the growth inhibition in assay [1] was 23%; in assay [4] it was 96% (active). The inhibition is 64% (active) in assay [2] and -3% in assay [3]. Moreover, the result in assay [5], in assay [6], in assay [7] and in assay [8] was inactive.

Take `COc1ccc(CCN(C)CCOc2ccc(NC(=O)c3cccc4cc5ccccc5nc34)cc2)cc1OC`: the growth inhibition in assay [1] was 99% (active); in assay [4], 100% (active). For the same molecule, the inhibition is 37% in assay [2] and -5% in assay [3]. Further, the outcome in assay [5], in assay [6], in assay [7] and in assay [8] was inactive.

Consider `O=C(NCCCCN1CCC(O)(c2ccc3c(c2)OCO3)CC1)c1ccc(NC(=O)c2ccc(Cl)cc2)cc1`, for which the growth inhibition was 6% in assay [1] and 86% (active) in assay [4]. For the same molecule, the inhibition is 15% in assay [2] and -1% in assay [3]. Besides, the result in assay [5], in assay [6], in assay [7] and in assay [8] was inactive.

As for `CCCCCCN(CCCCCC)CC(O)c1c(OC)ccc2ccccc12` (stereo not given), the growth inhibition in assay [1] is 100% (active); in assay [4], 101% (active). The values for the inhibition in assay [2] and in assay [3] were 18% and -1%, respectively. Further, the result in assay [5], in assay [6], in assay [7] and in assay [8] was inactive.

Consider `CN(C)Cc1ccc(-c2cccc(NC(=O)c3ccc(Cl)cc3)c2)cc1`, for which the growth inhibition in assay [1] was 13%; in assay [4] it was 94% (active). The inhibition in assay [2] was 24%; in assay [3], 3%. Further, the result in assay [5], in assay [6], in assay [7] and in assay [8] was inactive.

As to `CNC(=O)c1cc(Nc2nnc(-c3ccc(C)c(S(=O)(=O)NC4CCCCC4)c3)c3ccccc23)ccc1OC`, the growth inhibition in assay [1] was 61% (active); in assay [4] it was 87% (active). The inhibition in assay [2] was -10%; in assay [3] it was 5%. Further, the result in assay [5], in assay [6], in assay [7] and in assay [8] was inactive.

Regarding `CN(C)CCC(O)(c1ccc(Br)cc1)c1cccnc1` (stereo not given), the growth inhibition is 1% in assay [1] and 96% (active) in assay [4]. Moreover, the inhibition was 22% in assay [2] and 5% in assay [3]. In addition, the result in assay [5], in assay [6], in assay [7] and in assay [8] was inactive.

For the molecule `Cc1cccc(CNc2nccc3[nH]c4ccccc4c23)c1`, the growth inhibition is 51% (active) in assay [1] and 92% (active) in assay [4]. The inhibition in assay [2] was 14%; in assay [3], 0%. Further, the result in assay [5], in assay [6], in assay [7] and in assay [8] was inactive.

`COc1ccc(NC(=O)c2ccc(-c3ccc(-c4cccnc4)cc3)c(C)c2)cc1OCCN(C)C`: the growth inhibition in assay [1] is 73% (active); in assay [4], 99% (active). In addition, the inhibition in assay [2] is 24%; in assay [3] it was 0%. Besides, the result in assay [5], in assay [6], in assay [7] and in assay [8] was inactive.

With `Cc1cc(NC2CCCC2)nc(Nc2ccccc2C)n1`, the growth inhibition is 20% in assay [1] and 88% (active) in assay [4]. Besides, the inhibition in assay [2] is -2%; in assay [3] it was 2%. For the same molecule, the outcome in assay [5], in assay [6], in assay [7] and in assay [8] was inactive.

Regarding `CCOc1ccc(C(=O)Nc2cc(Br)c3c(c2)CNCC3)cc1C#N`, the growth inhibition in assay [1] is 32%; in assay [4] it was 97% (active). For the same molecule, the results for the inhibition in assay [2] and in assay [3] were 17% and -6%, respectively. In addition, the outcome in assay [5], in assay [6], in assay [7] and in assay [8] was inactive.

Regarding `CNc1ccc(CNCc2ccc(-c3ccc(-c4nc5c(C)cccc5[nH]4)cc3)cc2)cc1`, the growth inhibition in assay [1] is 92% (active); in assay [4], 100% (active). Further, the figures for the inhibition in assay [2] and in assay [3] were 35% and -8%, respectively. Besides, the outcome in assay [5], in assay [6], in assay [7] and in assay [8] was inactive.

Regarding `N#Cc1ccc(N2CCN(Cc3cccc(-c4cccc(-c5nc6ccc(F)cc6[nH]5)c4)c3)CC2)nc1`, the growth inhibition in assay [1] was 52% (active); in assay [4], 90% (active). Besides, the inhibition was 26% in assay [2] and 3% in assay [3]. In addition, the result in assay [5], in assay [6], in assay [7] and in assay [8] was inactive.

Turning to `C=CCn1c(SCc2c(C)noc2C)nc2scc(-c3cccs3)c2c1=O`, the growth inhibition in assay [1] is 34%; in assay [4] it was 88% (active). Also, the inhibition is 13% in assay [2] and 0% in assay [3]. The outcome in assay [5], in assay [6], in assay [7] and in assay [8] was inactive.

For `CN1CCCc2cc(NC(=O)c3cc(-c4ccc(Cl)cc4)cs3)ccc2C1`, the values for the growth inhibition in assay [1] and in assay [4] were 34% and 100% (active), respectively. The inhibition in assay [2] was 15%; in assay [3] it was 4%. Further, the result in assay [5], in assay [6], in assay [7] and in assay [8] was inactive.

These data come from PubChem BioAssay.
